According to PubChem BioAssay (NCATS):
Results filed as inconclusive are left out. The source made the active and inactive calls. The call rests on the fitted dose curve; in most records, active means well fitted curve in the direction sought with a large enough effect; inconclusive means small, poorly fitted or top-dose-only effect, or another doubt; inactive means no such curve, though single readings can be large; an effect the other way counts as inactive or inconclusive.

Legend:
[1] = test system: NAD(P)H diaphorase (Clostridium kluyveri); experiment: Diaphorse counterscreen qHTS: Assay Interference Panel against the NCATS CANVASS Library (AID 1347362)
Summary of the method: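 Clostridium kluyveri diaphorase in PBS with 0.01% Tween-20 was preincubated 15 min at room temperature in the dark with compounds (11-point series). Resorufin fluorescence (ex 525/20, em 598/25) was read 5 min after adding resazurin/NADH.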

[2] = target: Luciferin 4-monooxygenase (Photinus pyralis) (UniProt P08659); experiment: Firefly luciferase counterscreen qHTS: Assay Interference Panel against the NCATS CANVASS Library (AID 1347363)
Sequence of Luciferin 4-monooxygenase (Photinus pyralis) (P08659 whole entry, looked up): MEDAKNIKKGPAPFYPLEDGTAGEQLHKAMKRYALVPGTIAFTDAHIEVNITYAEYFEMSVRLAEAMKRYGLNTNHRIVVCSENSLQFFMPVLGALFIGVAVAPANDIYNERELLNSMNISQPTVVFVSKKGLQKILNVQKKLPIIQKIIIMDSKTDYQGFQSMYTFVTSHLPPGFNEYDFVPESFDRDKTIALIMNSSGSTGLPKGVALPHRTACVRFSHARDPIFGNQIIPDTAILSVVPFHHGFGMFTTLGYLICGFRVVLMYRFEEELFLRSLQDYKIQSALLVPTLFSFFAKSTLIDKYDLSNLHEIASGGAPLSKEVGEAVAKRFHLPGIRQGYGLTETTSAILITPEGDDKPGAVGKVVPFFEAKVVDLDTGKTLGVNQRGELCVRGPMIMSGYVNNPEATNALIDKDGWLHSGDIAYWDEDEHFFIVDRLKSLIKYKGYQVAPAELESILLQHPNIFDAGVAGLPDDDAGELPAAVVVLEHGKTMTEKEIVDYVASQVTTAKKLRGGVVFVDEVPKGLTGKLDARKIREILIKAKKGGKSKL
Summary of the method: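 Purified P. pyralis luciferase was added to compounds (11-point series) preincubated 15 min at room temperature with substrate containing 0.013 mM D-luciferin and 0.013 mM ATP; luminescence was read after 5 min.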

[3] = SDT Cancer Cell Toxicity qHTS against the NCATS CANVASS Library (AID 1347365);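 further: SDT canine glioma cells 500 per well in 1536 well plates; nearly all actives have a fitted effect of over 60% in size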
Summary of the method: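 Canine SDT glioma cell toxicity was scored by ATP-dependent luminescence after a 72 hr incubation with an 11-point compound series.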

[4] = qHTS for ATAD5 Agonist screened against the NCATS CANVASS Library (AID 1347367);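 further: luciferase reporter driven by ATAD5 which rises upon DNA damage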
Summary of the method: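 HEK293T-ATAD5 luc reporter; 2000 cells/well; 5hr settle; cpd 11-pt qHTS; 16hr 37C 5% CO2 dark; viability by CellTiter-Fluor (AFC fluorescence); then luciferase luminescence, 30min RT.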

[5] = G06 Cancer Cell Toxicity qHTS against the NCATS CANVASS Library (AID 1347368); further: nearly all actives have a fitted effect of over 60% in size
Source text: Natural products and their derivatives continue to be wellsprings of nascent therapeutic potential. However, many laboratories have limited resources for biological evaluation, leaving their previously isolated or synthesized compounds largely or completely untested. To address this issue, the Canvass library of natural products was assembled (https://tripod.nih.gov/canvass), in collaboration with academic and industry researchers, for quantitative high-throughput screening (qHTS) across a diverse set of cell-based and biochemical assays. […] The library was formatted into 1536-well plates and evaluated in 50 qHTS (in an 11-pnt concentration series) bioassays with broad scope of disease-relevant mechanisms. The resulting data set from 50 different assays was then systematically analyzed to identify overall trends and specific natural products with interesting biological activities. […] This assay uses ATP (luminescence) content to measure the cytotoxiciy of compounds on G06 dog glioma cancer cell line. […]
Cancer Cell Toxicity qHTS protocol: for cell lines G06, J3T, and SDT. […] Luminescence signal was acquired via the ViewLux plate reader (PerkinElmer) using a clear emission filter, 2 sec exposure, and 1x binning settings.

[6] = MCF7 Cancer Cell Toxicity qHTS against the NCATS CANVASS Library (AID 1347369)
Summary of the method: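 Cells seeded at 500/well, then compound pinned. Plates incubated 72 hr at 37C, 5% CO2. CellTiterGlo added; luminescence read.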

[7] = qHTS for ATAD5 Antagonist screened against the NCATS CANVASS Library (AID 1347370);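 further: HEK293T cells carrying an ATAD5 luciferase reporter co-treated with 10 µM 5-fluorouridine; nearly all actives have a fitted effect of over 65% in size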
Summary of the method: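 HEK293T-ATAD5 luc reporter, 2000 cells/well; 5hr attach; cpd + 10 uM 5-FUrd; 16hr 37C, 5% CO2. Readouts: CellTiter-Fluor fluorescence (1hr), then Amplite luciferase luminescence (30min RT).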

[8] = J3T Cancer Cell Toxicity qHTS against the NCATS CANVASS Library (AID 1347371);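 further: J3T is a canine glioma cancer cell line seeded at 500 cells per well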
Summary of the method: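 ATP-based cytotoxicity in canine J3T cells: 72 hr exposure at 37C, 11-point titration, CellTiterGlo luminescent detection.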

[9] = target: Nuclear receptor subfamily 1 group I member 3 (Homo sapiens) (UniProt Q14994); experiment: qHTS for Constitutive Androstane Receptor (CAR) Antagonist screened against the NCATS CANVASS Library (AID 1347372);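 further: cells stimulated with 50 nM CITCO agonist so inhibition reflects antagonism; luciferase from CYP2B6 promoter reporter driven by hCAR in HepG2 cells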
Sequence of Nuclear receptor subfamily 1 group I member 3 (Homo sapiens) (Q14994 whole entry, looked up): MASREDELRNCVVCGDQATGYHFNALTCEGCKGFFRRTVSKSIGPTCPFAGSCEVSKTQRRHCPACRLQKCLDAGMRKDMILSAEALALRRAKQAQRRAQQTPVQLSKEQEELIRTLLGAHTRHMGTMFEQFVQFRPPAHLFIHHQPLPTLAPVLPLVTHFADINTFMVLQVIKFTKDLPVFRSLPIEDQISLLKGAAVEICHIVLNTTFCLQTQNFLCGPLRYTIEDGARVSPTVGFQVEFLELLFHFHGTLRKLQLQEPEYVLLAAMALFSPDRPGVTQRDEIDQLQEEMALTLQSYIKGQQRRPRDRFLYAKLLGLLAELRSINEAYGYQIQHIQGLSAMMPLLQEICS
Summary of the method: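 Cells were seeded and left 4hr to attach, then received compound at 11 concentrations and 50 nM CITCO. Following 24hr incubation, fluorescence viability and luciferase luminescence were read sequentially.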

[10] = KB-3-1 Cancer Cell Toxicity qHTS against the NCATS CANVASS Library (AID 1347366); conditions: KB-3-1 viability, CellTiter-Glo luminescence, 72 h; at 46.1 µM (top of the series); further: nearly all actives have a fitted effect of over 75% in size
Summary of the method: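 Luminescence from CellTiter-Glo (10 min, room temperature) measured KB-3-1 viability after 72 hr compound exposure at 37C. Cells were seeded at 500/well and tested in an 11-point series.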

Measured: outcome

C=C(C)[C@@H]1CC[C@]2(C(=O)O)CC[C@]3(C)[C@H](CC[C@@H]4[C@@]5(C)CC[C@H](O)C(C)(C)[C@@H]5CC[C@]43C)[C@@H]12
not listed: [10]
inactive: all other assays above

O=c1c(O)c(-c2ccc(O)c(O)c2)oc2cc(O)ccc12
not listed: [1] | [3] | [5]
inactive: all other assays above
